We go through five molecules from PubChem BioAssay (EPA / NIEHS).

A short description of assay [1]: CCTE_Mundy_HCI_hNP1_Casp3_7: CCTE's Caspase-Glo 3/7 Assay in human neuroprogenitor cells for Apoptosis, Mundy Lab (AID 2284240). The gist of the method:
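Luminescent caspase-3/7 readout, 26.5 h post-dose, in human neural progenitor cells from WA09 embryonic stem cells. Cells grew 40–44 h at 37 °C, 5% CO2 before chemical addition. Activity analysed as signal increase over DMSO baseline.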

Read-out in assay [2]: Interleukin 17F (IL17F), IL17F (gene 112744)
Kind of assay: BSK_BT_xIL17F: BioMAP Diversity Plus: BT Assay for Interleukin 17F (IL17F) Biomarker Activity (AID 2284243). The conditions noted are these: primary human B cells with PBMC. The gist of the method: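 B cell/PBMC co-culture (human primary), 24 h compound exposure; sIL-17F by Luminex xMAP; gain-of-signal fit vs DMSO baseline.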

Read-out in assay [3]: Actin alpha 1 (ACTA1), ACTA1 (gene 58)
The assay is described as follows: BSK_MyoF_ACTA1: BioMAP Diversity Plus: MyoF Assay for Actin alpha 1 (ACTA1) Biomarker Activity (AID 2284244). Conditions: primary human lung fibroblasts. Summed up:
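alpha-SMA levels read by ELISA against DMSO baseline, 24 h post-dose, in primary human lung fibroblasts. Parallel cultures stained with 0.1% SRB after 10% TCA fixation (560 nm) to flag overt cytotoxicity.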

Read-out in assay [4]: Interleukin 2 (IL2), IL2 (gene 3558)
Kind of assay: BSK_BT_xIL2: BioMAP Diversity Plus: BT Assay for Interleukin 2 (IL2) Biomarker Activity (AID 2284245). Conditions: primary human B cells with PBMC. Summed up: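 Secreted IL-2 was read by Luminex xMAP from B cells co-cultured with PBMC (human primary) 24 h post-dosing; activity was analysed as gain of signal relative to DMSO vehicle.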

Read-out in assay [5]: Basic fibroblast growth factor (bFGF), FGF2 (gene 2247)
Kind of assay: BSK_MyoF_bFGF: BioMAP Diversity Plus: MyoF Assay for Basic fibroblast growth factor (bFGF) Biomarker Activity (AID 2284246). Conditions: primary human lung fibroblasts. Summed up:
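bFGF was measured by ELISA in primary human lung fibroblasts 24 h after chemical addition. Signal was analysed as positive-direction change relative to DMSO baseline.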

Read-out in assay [6]: Collagen IV, COL4A1 (gene 1282)
The assay is described as follows: BSK_MyoF_CollagenIV: BioMAP Diversity Plus: MyoF Assay for Collagen IV Biomarker Activity (AID 2284247). Conditions: primary human lung fibroblasts. The gist of the method: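 Collagen IV quantified by ELISA in human lung fibroblast cultures 24 h after chemical treatment, with DMSO as baseline. Parallel SRB staining (0.1% SRB after TCA fixation, 560 nm) flags overt cytotoxicity.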

Read-out in assay [7]: Monokine induced gamma interferon (MIG), CXCL9 (gene 4283)
Kind of assay: BSK_KF3CT_MIG: BioMAP Diversity Plus: KF3CT Assay for Monokine induced gamma interferon (MIG) Biomarker Activity (AID 2284248). The conditions noted are these: primary human keratinocytes with fibroblasts. Summed up:
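Human keratinocyte plus foreskin fibroblast primary co-culture dosed with test chemical for 24 h; MIG level measured by ELISA and fitted in the positive direction against DMSO as baseline.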

Read-out in assay [8]: Vascular cell adhesion molecule 1 (VCAM1), VCAM1 (gene 7412)
Kind of assay: BSK_BF4T_VCAM1: BioMAP Diversity Plus: BF4T Assay for Vascular cell adhesion molecule 1 (VCAM1) Biomarker Activity (AID 2284249). The conditions noted are these: primary human bronchial epithelial cells with fibroblasts. The gist of the method:
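Cell-surface VCAM-1 quantified by ELISA after 24 h chemical exposure of human bronchial epithelial/dermal fibroblast co-cultures, with SRB staining in parallel wells for cytotoxicity; DMSO baseline, positive-direction fitting.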

Read-out in assay [9]: Collagen I, COL1A1 (gene 1277)
Kind of assay: BSK_hDFCGF_CollagenI: BioMAP Diversity Plus: hDFCGF Assay for Collagen I Biomarker Activity (AID 2284250). Conditions: primary human foreskin fibroblasts. Summed up: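 Collagen I quantified by ELISA 24 h after chemical dosing of human dermal fibroblast primary cells, with parallel SRB staining (0.1%, TCA-fixed, 560 nm) for overt cytotoxicity.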

Read-out in assay [10]: Interferon-inducible T-cell alpha chemoattractant (ITAC), CXCL11 (gene 6373)
Kind of assay: BSK_hDFCGF_ITAC: BioMAP Diversity Plus: hDFCGF Assay for Interferon-inducible T-cell alpha chemoattractant (ITAC) Biomarker Activity (AID 2284251). The conditions noted are these: primary human foreskin fibroblasts. Summed up: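 Measured by ELISA, the chemokine level serves as the endpoint in human skin fibroblast primary cultures 24 h after compound addition. Increases relative to DMSO-treated wells define activity.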

Read-out in assay [11]: Plasminogen activator inhibitor-1 (PAI1), SERPINE1 (gene 5054)
The assay is described as follows: BSK_KF3CT_PAI1: BioMAP Diversity Plus: KF3CT Assay for Plasminogen activator inhibitor-1 (PAI1) Biomarker Activity (AID 2284252). The conditions noted are these: primary human keratinocytes with fibroblasts. The gist of the method:
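PAI-1 levels quantified by ELISA after 24 h compound exposure of primary human skin keratinocytes co-cultured with fibroblasts. Activity is the gain relative to DMSO; cytotoxicity tracked in parallel cultures via SRB staining.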

Read-out in assay [12]: Monocyte Chemoattractant Protein-1 (MCP1), CCL2 (gene 6347)
The assay is described as follows: BSK_IMphg_MCP1: BioMAP Diversity Plus: IMphg Assay for Monocyte Chemoattractant Protein-1 (MCP1) Biomarker Activity (AID 2284253). The conditions noted are these: primary human endothelial cells with macrophages. Summed up:
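ELISA readout of MCP-1 at 24 hours in IMphg co-cultures of venular endothelial cells and macrophages, normalised to DMSO; parallel cultures stained with sulforhodamine B for overt cytotoxicity.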

Read-out in assay [13]: Interleukin-8 (IL8), CXCL8 (gene 3576)
The assay is described as follows: BSK_KF3CT_IL8: BioMAP Diversity Plus: KF3CT Assay for Interleukin-8 (IL8) Biomarker Activity (AID 2284254). The conditions noted are these: primary human keratinocytes with fibroblasts. Summed up:
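Human primary keratinocyte plus foreskin fibroblast co-culture dosed with test chemicals; IL-8 measured by ELISA 24 h after dosing. Activity fitted in the positive direction relative to DMSO negative control.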

Read-out in assay [14]: Macrophage Inflammatory Protein-1 Alpha (MIP1a), CCL3 (gene 6348)
Kind of assay: BSK_IMphg_MIP1a: BioMAP Diversity Plus: IMphg Assay for Macrophage Inflammatory Protein-1 Alpha (MIP1a) Biomarker Activity (AID 2284255). The conditions noted are these: primary human endothelial cells with macrophages. Summed up: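 MIP-1a protein levels were quantified by ELISA after 24 h treatment of human endothelial cell–macrophage co-cultures, compared with DMSO. Parallel cultures were fixed with TCA and stained with 0.1% SRB to gauge overt cytotoxicity.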

Read-out in assay [15]: Plasminogen activator inhibitor-1 (PAI1), SERPINE1 (gene 5054)
The assay is described as follows: BSK_MyoF_PAI1: BioMAP Diversity Plus: MyoF Assay for Plasminogen activator inhibitor-1 (PAI1) Biomarker Activity (AID 2284256).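 On outcome: PAI-1 protein level measured by ELISA in fibroblast cultures; PAI-1 read 24 h after compound addition.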 The conditions noted are these: primary human lung fibroblasts. The gist of the method:
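ELISA read-out of PAI-1 from primary human lung fibroblast cultures 24 h after dosing; gain-of-signal fit versus DMSO control.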

Read-out in assay [16]: CD69, CD69 (gene 969)
Kind of assay: BSK_IMphg_CD69: BioMAP Diversity Plus: IMphg Assay for CD69 Biomarker Activity (AID 2284257). The conditions noted are these: primary human endothelial cells with macrophages. The gist of the method:
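Readout is ELISA for CD69 in primary human venular endothelial cell/macrophage co-culture, taken at 24 h post-dosing. SRB staining of parallel cultures gauged overt cytotoxicity; signal increase versus DMSO defined activity.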

Read-out in assay [17]: Eotaxin 3, CCL26 (gene 10344)
Kind of assay: BSK_BF4T_Eotaxin3: BioMAP Diversity Plus: BF4T Assay for Eotaxin 3 Biomarker Activity (AID 2284258). Conditions: primary human bronchial epithelial cells with fibroblasts. Summed up: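 ELISA measurement of Eotaxin-3 after 24 h chemical exposure in a bronchial epithelial/dermal fibroblast co-culture, with DMSO as baseline. Parallel SRB staining (0.1% SRB after 10% TCA fixation, 560 nm) flagged overt cytotoxicity.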

Read-out in assay [18]: Monocyte Chemoattractant Protein-1 (MCP1), CCL2 (gene 6347)
Kind of assay: BSK_BF4T_MCP1: BioMAP Diversity Plus: BF4T Assay for Monocyte Chemoattractant Protein-1 (MCP1) Biomarker Activity (AID 2284259). The conditions noted are these: primary human bronchial epithelial cells with fibroblasts. The gist of the method:
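MCP-1 ELISA readout taken 24 h after dosing in the BF4T system (bronchial epithelial cells plus dermal fibroblasts). Parallel SRB total-protein staining flagged cytotoxicity; DMSO served as baseline, positive fitting direction.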

A short description of assay [19]: CCTE_Mundy_HCI_hNP1_CellTiter: CCTE's Cell Titer-Glo 2 Assay in human neuroprogenitor cells for Viability, Mundy Lab (AID 2284241; active means hit-call score of the fitted dose curve at least 0.9, where 1 is the maximum). Summed up: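 Viability read as luminescent ATP content (CellTiter-Glo, 30 min room temperature) twenty-four hours after dosing, relative to DMSO. Cells: WA09-derived hNP1 neuroprogenitors on poly-L-ornithine/laminin, plated 40 to 44 hours before chemical.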
(ATP-based viability assays read luminescence as a measure of living cells.)

Each structure is given as a SMILES string. Several values for one entry are separate records, joined by “and”; a condition that tells them apart may be missing. Equal values may be shown once. Results filed as inconclusive are left out. A structure can be active in one record and inactive in another. Activity calls are given as the source filed them. How the source made its calls, unless noted: active means hit-call score of the fitted dose curve at least 0.9, where 1 is the maximum; inactive means score below 0.9.

For orientation: AC50 means the concentration at which the activity in the assay is half-maximal. As for `NS(=O)(=O)C(F)(F)C(F)(F)C(F)(F)C(F)(F)C(F)(F)C(F)(F)C(F)(F)C(F)(F)F`, the result in [1], in [4], in assay [9] and in [16] was inactive. Further, the AC50 in [2] is 35.5 µM (active) and 45.9 µM (active); in assay [3] it was 10.9 µM (active) and 12 µM (active); in assay [5], 45.6 µM (active) and 45.4 µM (active); in [6] it was 7.27 µM (active) and 7.31 µM (active); in assay [7] it was 27.9 µM (active) and 51.6 µM (active); in [8], 24.8 µM (active) and 23.3 µM (active). Further, the AC50 was 8.34 µM (active) and 8.29 µM (active) in assay [10]; 40.7 µM (active) and 21.7 µM (active) in [11]; 45.2 µM (active) and 50.4 µM (active) in assay [12]; 37.2 µM (active) and 22.3 µM (active) in [13]; 54.8 µM (active) and 43.3 µM (active) in assay [14]; 46.3 µM (active) and 55.1 µM (active) in [15]. Also, the AC50 in assay [16] is 10 µM (active); in assay [17], 20.4 µM (active) and 12.6 µM (active); in assay [18], 47.9 µM (active) and 42 µM (active).
Consider `O=S(=O)(O)C(F)(F)C(F)(F)C(F)(F)C(F)(F)F`, for which the molecule was classed as inactive in assay [1], in [19], in assay [2], in [3], in assay [4] and in [5]. In addition, the outcome in assay [6], in assay [7], in assay [8], in [9], in assay [10] and in [11] was inactive. Further, the outcome in assay [12], in assay [13], in assay [14], in assay [15], in [16] and in assay [17] was inactive. Further, the result in [18] was inactive.
As to `O=C(O)C(F)(F)C(F)(F)C(F)(F)C(F)(F)C(F)(F)F`, the outcome in assay [2], in assay [3], in assay [4], in assay [5], in assay [6] and in [7] was inactive. Besides, the result in assay [8], in assay [9], in [10], in assay [11], in assay [12] and in assay [13] was inactive. Also, the outcome in [14], in assay [15], in assay [16], in assay [17] and in assay [18] was inactive.
Take `O=C(O)C(F)(F)C(F)(F)C(F)(F)C(F)(F)C(F)(F)C(F)(F)C(F)(F)C(F)(F)C(F)(F)F`: the outcome in [1], in assay [19], in assay [2], in assay [4], in assay [9] and in assay [13] was inactive. Further, the AC50 in [3] was 45.3 µM (active) and 23.6 µM (active); in assay [5], 56.9 µM (active) and 55.4 µM (active); in assay [6], 7.07 µM (active) and 7.44 µM (active); in [7], 50.1 µM (active) and 45.2 µM (active); in [8] it was 11.8 µM (active) and 14.2 µM (active); in assay [10], 19 µM (active) and 22 µM (active). Further, the AC50 in assay [11] was 41.7 µM (active) and 33.4 µM (active); in [12] it was 46.9 µM (active) and 53.7 µM (active); in assay [13] it was 44.9 µM (active); in assay [14], 47 µM (active) and 33.7 µM (active); in [15], 46.7 µM (active) and 54.8 µM (active); in assay [16] it was 45.3 µM (active) and 42 µM (active). For the same molecule, the AC50 in assay [17] is 9.59 µM (active) and 12.1 µM (active); in assay [18], 9.32 µM (active) and 8.22 µM (active).
As to `Sc1ccccc1`, the outcome in [2], in assay [3], in [4], in [5], in [6] and in assay [15] was inactive.
